Experimental data taken from PubChem BioAssay AID2147 (National Center for Advancing Translational Sciences (NCATS), 2009).
Hit rate of the full screen: of about 230,000 compounds, about 3,600 (1.6%) were called active. About 15% were inconclusive and are not listed. The call rests on the fitted dose curve; in most records, active means well fitted inhibition curve with a large enough effect (not every such curve was filed as active); inconclusive means small, poorly fitted or top-dose-only effect, or another doubt; inactive means no such curve, though single readings can be large or run the other way. The list comes from a sample in which actives are over-represented; it also holds similar structures and randomly drawn compounds. A call without a number means that no potency is given here.

Each compound was assayed against Lysine-specific demethylase 4E (Homo sapiens) (UniProt B2RXH2) (assay: qHTS Assay for Inhibitors of Human Jumonji Domain Containing 2E (JMJD2E)). Settings: JMJD2E catalytic domain, FDH-coupled NADH fluorescence (FDH is formaldehyde dehydrogenase); series mostly up to 57.1 µM.
Description: Assay Provider: Structural Genomics Consortium [SGC] Screening Center PI: Austin, C.P. Screening Center: NIH Chemical Genomics Center [NCGC] The fine interplay among methylation states of several lysine residues on the tails of histone proteins is a major determinant of the transcriptional state of the associated DNA coding regions and is commonly referred to as the histone code. Histone lysine demethylases catalyze the removal of methyl groups from methylated lysine sidechains on histones H3 and H4, thus antagonizing the reactions catalyzed by histone lysine methyltransferases. […] In search for novel inhibitors of JMJD2E demethylase, a member of the largest set of histone demethylases belonging to the Fe(II) and 2-oxoglutarate oxygenase (2OG) superfamily, we performed a quantitative high-throughput screen (Inglese 2006) by using an assay which utilizes a trimethylated peptide substrate corresponding to a fragment of histone H3 (sequence ARKme3STGGK) with detection of the formaldehyde co-product in real time by a formaldehyde dehydrogenase (FDH) coupled reaction. FDH catalyzes oxidation of formaldehyde to formic acid with the concomitant reduction of the non-fluorescent beta-nicotinamide adenine dinucleotide hydrate (NAD+) cofactor to the fluorescent NADH co-product. References: Inglese, J., Auld, D., Jadhav, A., Johnson, R., Simeonov, A., Yasgar, A., Zheng, W. and Austin, C. Proc Natl Acad Sci USA 2006, 103, 11473-11478. N. R. Rose, S. S. Ng, J. Mecinovic, B. M. Lienard, S. H. Bello, Z. Sun, M. A. McDonough, U. Oppermann and C. J. Schofield, J Med Chem, 2008, 51, 7053-7056. Sakurai, M., Rose, N., Schultz, L., Quinn, A., Jadhav, A., Ng, S., Oppermann, U., Schofield, C.J. and Simeonov, A. Mol BioSystems 2009, in press. S. Michael, D. Auld, C. Klumpp, A. Jadhav, W. Zheng, N. Thorne, C. Austin, J. Inglese and A. Simeonov, Assay Drug Dev Technol, 2008, 6, 637-657.
Reagents and Controls: Ferrous ammonium sulfate, (+)-sodium L-ascorbate, beta-nicotinamide adenine dinucleotide hydrate (NAD+), Tween-20, formaldehyde dehydrogenase from P. putida (FDH), and disodium 2-oxoglutarate were from Sigma (St. Louis, MO). Black solid-bottom 384-well or 1,536-well assay plates were from Greiner Bio-One (Monroe, NC). Enzyme was supplied by Prof. Udo Oppermann, SGC-Oxford. The catalytic domain of human JMJD2E (residues 1-337) was produced as an N-terminally His6-tagged protein in E. coli, and purified by Ni-affinity chromatography and size-exclusion chromatography, and stored in HEPES 50 mM/ NaCl 500 mM pH 7.5, as reported in Rose 2008. The trimethylated histone peptide substrate ARK(me3)STGGK was synthesized and HPLC-purified by the Tufts University Core Facility (Boston, MA). Substrate solution (Sakurai 2009) contained 50 uM ARK(me3)STGGK, 0.00025 U/uL FDH, 50 uM 2-oxoglutarate, 250 uM NAD+, 1 mM ascorbate, and 10 uM ferrous ammonium sulfate. Controls and plate map: Buffer (150 mM HEPES pH 7.5 containing 0.01% Tween-20) in columns 3 and 4 as negative control (no enzyme) and 100 nM JMJD2E final concentration in columns 1,2, and 5-48. Assay Steps: Enzyme and buffer solutions (3 uL) were dispensed into a 1,536-well Greiner black solid-bottom assay plate. The library compounds (23 nL) were transferred using a Kalypsys pintool equipped with 1,536-pin array. The plate was incubated at room temperature (15 min), and then a 1 uL aliquot of substrate solution was added to initiate the reaction. The plate was transferred to ViewLux imager where an initial reading using standard UV optics (Ex 340 nm, Em 450 nm) was obtained. The plate was then removed from the reader, incubated for 30 minutes at room temperature, and returned to the reader for a second fluorescence reading. A fully automated robotic screening system (Kalypsys Inc, San diego, CA) was used to perform the above steps as described previously (Michael 2008). […]
Further: nearly all actives have a fitted effect of over 50% in size.
Potency means the concentration at half of the fitted maximal effect.

Lysine-specific demethylase 4E (Homo sapiens), sequence (B2RXH2 1-337 limits assumed): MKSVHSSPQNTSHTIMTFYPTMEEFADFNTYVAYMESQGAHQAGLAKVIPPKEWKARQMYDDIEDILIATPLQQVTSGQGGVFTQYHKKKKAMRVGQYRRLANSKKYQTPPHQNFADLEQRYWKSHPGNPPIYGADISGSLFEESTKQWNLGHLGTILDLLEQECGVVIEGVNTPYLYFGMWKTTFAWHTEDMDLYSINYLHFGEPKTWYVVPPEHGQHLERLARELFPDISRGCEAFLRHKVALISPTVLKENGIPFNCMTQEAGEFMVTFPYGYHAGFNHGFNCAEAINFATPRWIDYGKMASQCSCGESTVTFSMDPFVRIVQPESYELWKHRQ

Structure (SMILES) | Potency
CCn1c2ccccc2c2cc(NC(=O)Nc3ccc([N+](=O)[O-])cc3C)ccc21 | inactive
Cc1nnc(N/N=C/c2ccccn2)[nH]c1=O | 7.94 µM (active)
COc1ccc(-c2csc(Nc3ccc(O)cc3)n2)cc1 | inactive
CC1(C)CC(=O)C(N=Nc2c(F)cccc2F)=C(O)C1 | inactive
COc1ccc(OCc2n[nH]c(=S)n2N)cc1 | 15.8 µM (active)
Cc1c([N+](=O)[O-])c(N)nn1C | inactive
CC(=O)Nc1ccc(/C=N/Nc2ccc(C(=O)c3c(C)cc4ccccn34)cc2[N+](=O)[O-])cc1 | inactive
c1cnn(-c2cc(N3CCOCC3)ncn2)c1 | inactive
CCOc1ccc(-c2nc(N)ncc2-c2ccccc2OC)c(O)c1 | inactive
C#CCNc1ccc(C(=O)OCC)cc1 | inactive
c1ccc(CSc2nnc(-c3ccco3)c(-c3ccco3)n2)cc1 | 7.94 µM (active)
COc1ccc(N2CCN(Cc3ccc(Br)s3)CC2)cc1 | 14.1 µM (active)
CCCCCc1nnc(NC(=O)c2ccc(=O)n(C)n2)s1 | inactive
CCOC(=O)c1c(C)[nH]c(=S)c(C#N)c1-c1ccccc1 | inactive
O=C(CCC(=O)Nc1ccccc1)N/N=C/c1ccccc1F | inactive
CCc1nc(C)cn1S(=O)(=O)c1cc([N+](=O)[O-])ccc1Cl | inactive
CSc1c(SCc2ccccc2)cnn(Cc2ccccc2)c1=O | 12.6 µM (active)
COCCn1c(SCC(=O)Nc2cc(OC)ccc2OC)nc2c(c1=O)SC(C)C2 (stereo not drawn) | inactive
CN1CCN(c2ncc3c(n2)CC(c2ccccc2F)CC3=O)CC1 (stereo not drawn) | inactive
Cc1cccc(N2C(=O)CC(SC(N)=Nc3ccccc3)C2=O)c1 (stereo not drawn) | inactive
CC1(OC(=O)C2CCCC2)C(=O)C=C2C=C(c3ccc(C#N)cc3)OC=C2C1=O (stereo not drawn) | inactive
CN(C)C(=S)Nc1ccc(Br)cc1Cl | inactive
Cc1ccc(S(=O)(=O)N(C)C)cc1NC(=O)c1n[nH]c(=O)c2ccccc12 | inactive

Structure (SMILES) | Potency
O=C(Nc1ccccc1)N1CCN(C2c3ccccc3-c3ccccc32)CC1 | inactive
O=C(Cc1ccccc1)Nc1c(Cl)ccc2nsnc12 | inactive
CCCN1C(=O)C(Cc2nc3ccccc3c(=O)n2-c2ccccc2)c2cc(C)ccc21 (stereo not drawn) | inactive
O=S(=O)(NCCc1csc(-c2ccccc2)n1)c1cccnc1 | inactive
c1ccc(C2c3[nH]c4ccccc4c3CCN2Cc2cccn2-c2cccnc2)nc1 (stereo not drawn) | 14.1 µM (active)
CN(C)C(=O)c1nc2ccc(Cl)cn2c1CNCc1cccc(OC(F)(F)F)c1 | inactive
NC(=O)c1ccc(NC(=O)COC(=O)c2c3c(nc4ccccc24)/C(=C\c2ccc4c(c2)OCO4)CCC3)cc1 | 3.16 µM (active)
O=C(NCc1ccccc1)c1ccc(S(=O)(=O)Nc2cccc(C(F)(F)F)c2)cc1 | inactive
Oc1ccc(N2CCN(C(=S)NCc3ccccc3)CC2)cc1 | inactive
COc1ccc(N(C(=O)c2cccnc2)S(=O)(=O)c2ccc3c(c2)n(C)c(=O)n3C)cc1 | inactive
O=C(O)CC/C(=N\NC(=O)c1ccc(F)cc1)c1ccc(Br)cc1 | inactive
CC#CC[N+](C)(C)CCCCCC | inactive
CCOC(=O)c1c(C)oc(C)c(C(=O)OCC)c1=O | inactive
OCCC1CN(Cc2cnc(-c3ccccc3)s2)CCN1CCc1ccccc1 (stereo not drawn) | inactive
CCN(CC)CCNC(=O)c1sc2ncn(CC(=O)Nc3ccc(C)c(Cl)c3)c(=O)c2c1C | inactive
O=C1CC(Sc2ncn[nH]2)C(=O)N1c1ccccc1 (stereo not drawn) | 2.24 µM (active)
O=c1cc(-c2ccc(O)c(O)c2)oc2cccc(O)c12 | 20 µM (active)
NCCCCCC(=O)N/N=C/c1ccc2nccnc2c1 | inactive
CCCn1nc(C(=O)N2CCCc3ccccc32)c2ccccc2c1=O | inactive
O=C(O)c1ccc(NC(=O)c2cn(-c3ccccc3)nc2-c2ccc(Cl)cc2)cc1 | inactive
O=C(CSc1ncn[nH]1)Nc1nc(-c2cccc([N+](=O)[O-])c2)cs1 | inactive
O=C(CCCN1C(=O)/C(=C\c2ccccc2)SC1=S)Nc1ccccc1O | inactive
CN(C(=O)CCn1c(=S)oc2ccccc21)C1CCCCC1 | inactive

Structure (SMILES) | Potency
O=C(CCCCCNC(=O)c1ccccc1)N/N=C/c1ccccc1 | inactive
O=C1CC(N2CCN(c3ccc(F)cc3)CC2)C(=O)N1c1ccccc1 (stereo not drawn) | inactive
O=[N+]([O-])c1ccccc1NCc1ccc(Cl)cc1 | inactive
O=C(CSc1nc(O)c(Cc2ccccc2)c(=O)[nH]1)Nc1nc2c(s1)CCCC2 | inactive
Cc1cccc(-[n+]2c(-c3cccc(Br)c3)[nH]c3nc4ccccc4nc32)c1 | 25.1 µM (active)
CN(C)C(=O)c1cccn(Cc2cccc(C(F)(F)F)c2)c1=O | inactive
COc1ccc(N(Cc2ccccc2)S(=O)(=O)c2cccc(C(=O)O)c2)cc1 | inactive
COc1cccc(/C=N\NC(=O)C2=NNC(=O)C2C)c1O (stereo not drawn) | 7.08 µM (active)
COc1ccc(COCC(O)CN2CCC(C(N)=O)CC2)cc1 (stereo not drawn) | inactive
Oc1cccc(C2c3[nH]c4ccccc4c3CCN2Cc2cnn(-c3ccccc3)c2)c1 (stereo not drawn) | inactive
CN(CC(O)COc1ccc(S(=O)(=O)N2CCOCC2)cc1Cl)C1CCCCC1 (stereo not drawn) | inactive
COc1ccccc1C(=O)CSc1cccc[n+]1[O-] | inactive
O=C(Nc1cc(N2CCOCC2)ncn1)NC1(C(F)(F)F)Oc2ccc(Cl)cc2O1 (stereo not drawn) | 14.1 µM (active)
CCCCCCCCCCCCC(NC(C)=O)(C(=O)OCC)C(=O)OCC | inactive
Cc1nc(N)sc1N=Nc1c(C)n(C)n(-c2ccccc2)c1=O | inactive
COCc1ccc(C(=O)N2CCc3c([nH]c4ccccc34)C2c2ccccn2)s1 (stereo not drawn) | inactive
CC(C)NC[C@H](O)c1ccc2ccccc2c1 | inactive
CCC(C)NC(=O)C1c2ccccc2Oc2ccccc21 (stereo not drawn) | inactive
COc1cc(C2C(C#N)=C(C)NC3=C2C(=O)CC(C)(C)C3)ccc1O (stereo not drawn) | 12.6 µM (active)
O=c1c2ccccc2c(-c2ccccc2)nn1Cc1ccccc1 | inactive
O=C(Cn1nnc(N2CCCCC2)n1)c1ccc(Cl)c(Cl)c1 | inactive
COc1cccc([C@@H]2Oc3ccc(Br)cc3C(=O)[C@H]2OC(=O)NCc2ccc3c(c2)OCO3)c1 | inactive
